A selection: hits, their analogues and other compounds. The true share with any hit is near 14%.
Sm TGR inh – qHTS Assay for the Inhibitors of Schistosoma Mansoni Peroxiredoxins; Schistosoma mansoni thioredoxin glutathione reductase (TGR), Q962Y6; purified TGR, DTNB reduction, TNB absorbance 405 nm; Potency, µM (highest dose often 114 µM), hits mostly inhibitors; hit rate 3% among 360,000; also: nearly all actives have a fitted effect of over 60% in size
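Kinetic colorimetric format: TGR-catalysed, NADPH-driven DTNB reduction monitored via TNB absorbance. Enzyme dispensed at 20 nM; compound exposure 15 min at room temperature before reaction start.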
Pf growth 48h – Primary qHTS for delayed death inhibitors of the malarial parasite plastid, 48 hour incubation. P. falciparum luciferase growth in erythrocytes, 48 h. Potency, µM (titrated, usually from 28.7 µM), most hits filed as inhibitors. hit rate 5.9% among 310,000
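Parasite viability was followed by luminescence of a genomically integrated firefly luciferase. Cultures held 0.1% parasitemia at 2% hematocrit (final), incubated under 5% CO2 at 37 C.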
HCMV antiviral – qHTS Assay for inhibitors of the human cytomegalovirus (HCMV); HFF cells, HCMV-luciferase reporter, 72 h; hits give low values; activity change, negative = inhibition, % at 57.5 µM; hit rate 4.5% among 410,000; in the data active = activity change below about -60%; inconclusive = no clear call, values can overlap the other calls; inactive = above about -39%
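Inhibition of viral replication was scored as loss of reporter luminescence in HFFs infected with HCMV-luciferase (MOI 1 PFU/cell) for 72 h; compounds tested at 2 doses, normalized to buffer and Salinomycin controls.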
Pf growth 96h – Primary qHTS for delayed death inhibitors of the malarial parasite plastid, 96 hour incubation; hit rate 6.9% among 320,000; P. falciparum luciferase reporter growth, 96 h; Potency, µM (top dose mostly 28.7 µM), actives largely listed as inhibitors
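Compounds incubated with erythrocytes infected by luciferase-expressing P. falciparum (2% hematocrit, 0.05% parasitemia final) for 96 hours, 37 C in 5% CO2. Growth inhibition scored as decreased luciferase luminescence.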
FBPA Giardia inh – qHTS Assay for Inhibitors of Fructose-1,6-bisphosphate Aldolase from Giardia Lamblia. A8B2U2. purified Giardia FBPA. Potency, µM (highest dose often 59.6 µM), most hits filed as inhibitors. hit rate 0.71% among 290,000; also: nearly all actives have a fitted effect of over 55% in size
Target sequence (A8B2U2 whole entry, looked up): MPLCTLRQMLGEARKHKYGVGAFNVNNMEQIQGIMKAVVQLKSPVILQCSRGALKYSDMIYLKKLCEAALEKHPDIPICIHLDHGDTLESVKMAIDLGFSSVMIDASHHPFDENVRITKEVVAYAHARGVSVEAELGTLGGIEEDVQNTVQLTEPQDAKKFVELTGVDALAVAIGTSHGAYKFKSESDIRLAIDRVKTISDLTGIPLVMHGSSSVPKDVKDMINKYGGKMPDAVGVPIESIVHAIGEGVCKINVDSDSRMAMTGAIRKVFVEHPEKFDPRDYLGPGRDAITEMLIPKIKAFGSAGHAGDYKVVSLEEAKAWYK
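40 nM FBPA preincubated 10 min at RT with compound (up to 57.5 uM final), then substrate plus GAPDH/TPI/NAD/arsenate coupling and diaphorase/resazurin added. Fluorescence read after 20 min at RT, 525/598 nm.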
A number is an active result; - = inactive; ? = inconclusive; . = not tested or not shown. Unless noted, calls follow the shape of the dose curve; as a rule, active = well fitted curve in the direction sought with a large enough effect; inconclusive = small, poorly fitted or top-dose-only effect, or another doubt; inactive = no such curve, though single readings can be large; an effect the other way counts as inactive or inconclusive.

SMILES | Sm TGR inh | Pf growth 48h | HCMV antiviral | Pf growth 96h | FBPA Giardia inh
COc1ccc(N2C(=O)CC(Nc3ccc(C(=O)O)cc3)C2=O)cc1OC (centres undefined) | 22µM | - | - | - | -
N=c1c2c(ncn1CCN1CCOCC1)Oc1ccc3ccccc3c1C2c1ccccc1 (centres undefined) | - | . | - | 4.7µM | -
CCCCn1c(O)c(C=NC2CCCCC2N)c(=O)[nH]c1=O (centres undefined) | - | - | - | . | -
C[C@@H](C(=O)Nc1ccc2ccccc2c1)[C@@H]1C[C@@]1(C)[C@@H](NC(=O)OCc1ccccc1)c1ccccc1 | - | ? | . | - | -
CCc1ccc(OCCn2c(C3CC(=O)N(Cc4ccc(F)cc4)C3)nc3ccccc32)cc1 (centres undefined) | - | . | -105.2 | . | .
CCCCNC(=O)Cn1c(=O)oc2cc(S(=O)(=O)N3CC(C)CC(C)C3)ccc21 (centres undefined) | - | . | - | 6.6µM | -
CCC1=C(c2ccc(C)cc2)S(=O)(=O)N=C1N1CCC(C(=O)N2CCCCC2)CC1 | - | . | - | . | .
COc1ccc(NC(=O)C2CCN(S(=O)(=O)c3ccc(N4CCCC4=O)cc3)CC2)cc1OC | - | ? | - | 13µM | .
Oc1ccc(Cl)cc1Sc1cc(Cl)ccc1O | . | ? | - | 13.5µM | .
COc1ccc(C2C(C#N)=C(N)OC3=C2C(=O)CC(C)(C)C3)cc1OC (centres undefined) | - | - | ? | ? | -
CCCCNC(=O)c1ccccc1Cl | - | . | -107 | ? | -
CCOC(=O)c1c(C)[nH]c(C)c1S(=O)(=O)N1CCOCC1 | - | - | ? | 6.6µM | -
CC1Cc2cc(S(=O)(=O)N3CCCCC3C)ccc2N1C(=O)C1CCC1 (centres undefined) | - | ? | - | 10µM | -
O=C(CSc1cn(CCNC(=O)c2cccc(C(F)(F)F)c2)c2ccccc12)Nc1ccc2c(c1)OCCO2 | - | . | -83 | . | .
CCOC(=O)c1ccc(NC(=O)CN(c2ccc(C)cc2)S(=O)(=O)c2ccc(OC)cc2)cc1 | - | . | - | . | .
CCc1nc2c(OCc3ccc(F)cc3)cccn2c1N(C)C(=O)c1ccco1 | . | . | - | . | .
Cc1cc(C(=O)CN2C(=O)NC3(CCCc4ccccc43)C2=O)c(C)n1C (centres undefined) | - | ? | - | . | -
Cc1ccc(N2CC(C(=O)Nc3ccc(C)c(S(=O)(=O)N(C)C)c3)CC2=O)cc1 (centres undefined) | - | ? | - | ? | -
CCC(=O)N(Cc1cc2ccc(C)cc2[nH]c1=O)c1ccccc1OC | 89µM | ? | - | ? | -
COc1ccc(N2CCN(C(=O)C3CCCN(S(=O)(=O)c4ccc5c(c4)oc(=O)n5C)C3)CC2)cc1 (centres undefined) | - | 12µM | - | ? | .
Cc1c(C(C)(C)C)s/c(=N/S(=O)(=O)c2ccccc2)n1C | - | ? | - | - | -
O=C(Nc1ccc(Cl)cc1)c1ccc(OCC2CCCO2)cc1 (centres undefined) | - | - | - | - | -
COc1ccc(CN(C(=O)c2ccco2)c2ccccc2)cc1 | - | - | - | - | -
CC1CCCCN1S(=O)(=O)c1ccc(N(C(=O)c2cnccn2)C(C(=O)NC2CCCC2)c2cccs2)cc1 (centres undefined) | - | 13µM | ? | ? | -
COc1cccc(-n2c(Cc3cc(=O)[nH]c(=O)[nH]3)nnc2SCC(=O)N2CCCCC2)c1 | - | . | - | - | -
SMILES | Sm TGR inh | Pf growth 48h | HCMV antiviral | Pf growth 96h | FBPA Giardia inh
CCOc1ccc(NC(=O)C2CCN(S(C)(=O)=O)CC2)cc1 | - | - | - | 12µM | -
Cc1ncc([N+](=O)[O-])n1S(=O)(=O)c1cc(Br)ccc1Br | ? | - | - | - | -
COc1ccc(C(=O)N2C=Cc3ccccc3C2C(N)=O)cc1 (centres undefined) | . | . | - | . | .
CCCN1CC(CSC)C[C@H]2c3cccc4[nH]cc(c34)C[C@H]21 (some centres undefined) | . | . | . | . | -
C=CC1=C(C(=O)O)N2C(=O)[C@@H](NC(=O)C(N=O)c3csc(N)n3)[C@H]2SC1 (some centres undefined) | . | - | . | - | 16µM
COc1ccccc1NC(=O)N(Cc1ccco1)C1CCN(C(C)=O)CC1 | - | . | - | . | .
Cc1cc(-c2ccc(C)c(S(=O)(=O)NCCc3ccco3)c2)on1 | - | - | - | ? | .
O=C(Cc1ccc(-n2cccc2)cc1)N1CCN(c2ccccc2F)CC1 | - | - | - | 11.7µM | -
NCCNS(=O)(=O)c1cccc2cnccc12 | . | . | . | . | -
COC(=O)c1cc2ccsc2n1Cc1ccccc1F | - | - | - | 12µM | -
CCC(=O)NCCC(c1ccco1)c1ccccc1OC (centres undefined) | 25µM | ? | - | 10µM | -
Cc1ccc(OCC(=O)Nc2ccc3c(c2)nc(CCN2CCCCC2)n3C)cc1 | - | ? | -72.4 | ? | -
O=P(/C(=N/O)Sc1ccccc1)(N1CCOCC1)N1CCOCC1 | 13µM | ? | - | - | -
COc1ccc(C2c3c(ccc4ccccc34)Oc3ncn4nc(-c5ccco5)nc4c32)cc1 (centres undefined) | - | ? | - | 3.7µM | -
COc1ccc(CNC(=O)CCS(=O)(=O)c2ccc3c(c2)oc(=O)n3C)cc1 | - | - | - | 8.3µM | .
O=C(O)COc1ccc(C(NC(=O)c2c(F)cccc2F)NC(=O)c2c(F)cccc2F)cc1 | - | . | - | - | -
COc1cccc(C2=NNC(=NCc3ccccc3)SC2)c1 | - | ? | - | - | -
CSC1=C(C#N)C(c2ccc(Cl)cc2)C2=C(CC(C)(C)CC2=O)N1 (centres undefined) | 28µM | 7.4µM | -68 | - | -
C/C(=N/NS(=O)(=O)c1cc(C)ccc1C)c1ccncc1 | - | - | - | 12µM | .
COc1cccc(NC(=O)CSc2nccn2C2CCCC2)c1 | - | . | - | . | .
Cc1ccsc1CN(C)C(=O)CN1C(=O)NC2(CCCc3ccccc32)C1=O (centres undefined) | - | ? | - | 12µM | .
CCC1CCCCN1S(=O)(=O)c1ccc2c(c1)CCN2C(=O)C1CCC1 (centres undefined) | - | 9.3µM | - | . | -
C=CCOC(=O)C1=C(C)NC(C)=C(C(=O)OCC=C)C1c1cn(-c2ccccc2)nc1-c1ccco1 | - | ? | - | 3.7µM | -
CC(C)CN1CCN(C(=O)COC(=O)c2ccc(S(C)(=O)=O)c([N+](=O)[O-])c2)CC1 | . | . | - | . | .
CCN(CC)S(=O)(=O)c1ccc(NC(=O)CSc2nnc(-c3cccc(OC)c3)n2C)cc1 | - | 10µM | - | ? | -
Cc1[nH]c2ccccc2c1C(=O)CN1CCC(C(N)=O)(N2CCCCC2)CC1 | ? | - | - | - | -
CC1CC(C)CN(S(=O)(=O)c2ccc3c(c2)oc(=O)n3CC(=O)N(C)Cc2ccccc2)C1 (centres undefined) | - | ? | -79 | ? | -
CCOc1ccc(CCNS(=O)(=O)c2ccc3c(c2)oc(=O)n3C)cc1OCC | - | - | - | 13µM | .
N#Cc1ccccc1NS(=O)(=O)c1cc2c3c(c1)CCC(=O)N3CCC2 | - | ? | - | - | .
SC(COCc1ccccc1)CN1CCN(Cc2ccc3c(c2)OCO3)CC1 (centres undefined) | - | ? | . | 8.3µM | ?
